{"source": "the supplement of paper PMC12350171", "note": "Where a name gives a salt, the structure may show the parent alone. A number with no mark means an inactive call.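 How the source made its calls: active = AUC significantly below DMSO controls by Student t-fit with adjusted P under 0.01; inactive = not significantly reduced.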"}
{"test_system": "Haemophilus parainfluenzae", "assay": "growth AUC normalised to DMSO control (fraction of control); higher = less growth inhibition, active = hit call of the paper", "details": "20 µM", "method_in_brief": "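After two anaerobic passages, pathogens were added at a starting OD578 of 0.01 to pre-reduced mGAM plates holding compound at 20 μM with 1% DMSO; hemin and NAD were supplemented for Haemophilus parainfluenzae. Sealed with breathable membranes, plates were read at OD578 hourly for 24 h, in three biological replicates. The trapezoidal rule, applied up to the exponential-to-stationary transition, gave the growth-curve AUC, which was normalised to DMSO controls on the same plate.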"}
{"smiles": "CC(C)NC[C@@H](O)COc1ccc(CC(N)=O)cc1", "note": "[(R,+) Atenolol]", "growth AUC normalised to DMSO control": 0.98}
{"smiles": "O=C(O)Cc1ccc(-c2ccccc2)cc1", "note": "[Felbinac]", "growth AUC normalised to DMSO control": 0.948}
{"smiles": "CC[N+](C)(C)c1cccc(O)c1", "note": "[Edrophonium chloride]", "growth AUC normalised to DMSO control": 0.936}
{"smiles": "CO[C@H]1C[C@H](O[C@H]2[C@H](C)[C@@H](O[C@@H]3O[C@H](C)C[C@H](N(C)C)[C@H]3OC(C)=O)[C@@H](C)C[C@@]3(CO3)C(=O)[C@H](C)[C@@H](OC(C)=O)[C@@H](C)[C@@H](C)OC(=O)[C@@H]2C)O[C@@H](C)[C@@H]1OC(C)=O", "note": "[Troleandomycin]", "growth AUC normalised to DMSO control": 0.921}
{"smiles": "CN(C)CCOC(c1ccc(Cl)cc1)c1ccccn1", "note": "(stereo not drawn) [Carbinoxamine maleate salt]", "growth AUC normalised to DMSO control": 1.08}
{"smiles": "CN1CCN(CCCN2c3ccccc3Sc3ccc(C(F)(F)F)cc32)CC1", "note": "[Trifluoperazine dihydrochloride]", "growth AUC normalised to DMSO control": 0.927}
{"smiles": "Cc1cccc(C)c1OCC(C)N", "note": "(stereo not drawn) [Mexiletine hydrochloride]", "growth AUC normalised to DMSO control": 1.02}
{"smiles": "CC#C[C@]1(O)CC[C@H]2[C@@H]3CCC4=CC(=O)CCC4=C3[C@@H](c3ccc(N(C)C)cc3)C[C@@]21C", "note": "[Mifepristone]", "growth AUC normalised to DMSO control": 0.994}
{"smiles": "C[C@]12CC[C@@H]3c4ccc(O)cc4CC[C@H]3[C@@H]1CC[C@@H]2O", "note": "[Estradiol-17 beta]", "growth AUC normalised to DMSO control": 1}
{"smiles": "COc1ccccc1OCC(O)CO", "note": "(stereo not drawn) [Guaifenesin]", "growth AUC normalised to DMSO control": 1.04}
{"smiles": "CN(C)CCOC(c1ccccc1)c1ccccc1.Cn1c(=O)c2[nH]c(Cl)nc2n(C)c1=O", "note": "[Dimenhydrinate]", "growth AUC normalised to DMSO control": 0.901}
{"smiles": "OC(CCN1CCCC1)(c1ccccc1)C1CCCCC1", "note": "(stereo not drawn) [Procyclidine hydrochloride]", "growth AUC normalised to DMSO control": 0.962}
{"smiles": "O=C1c2c(O)cccc2Cc2cccc(O)c21", "note": "[Anthralin]", "growth AUC normalised to DMSO control": 1.39}
{"smiles": "C=CCN1CCCC1CNC(=O)c1cc2nn[nH]c2cc1OC", "note": "(stereo not drawn) [Alizapride hydrochloride]", "growth AUC normalised to DMSO control": 1}
{"smiles": "COCCCC/C(=N\\OCCN)c1ccc(C(F)(F)F)cc1", "note": "[Fluvoxamine maleate]", "growth AUC normalised to DMSO control": 0.981}
{"smiles": "Cc1nnc(NS(=O)(=O)c2ccc(N)cc2)s1", "note": "[Sulfamethizole]", "growth AUC normalised to DMSO control": 0.903}
{"smiles": "CC(C)(C)NC[C@H](O)COc1nsnc1N1CCOCC1", "note": "[Timolol maleate salt]", "growth AUC normalised to DMSO control": 1.02}
{"smiles": "COc1cc(N)c(Cl)cc1C(=O)NC1CCN(Cc2ccccc2)CC1", "note": "[Clebopride maleate]", "growth AUC normalised to DMSO control": 0.989}
{"smiles": "CNCC(O)c1ccc(OC(=O)C(C)(C)C)c(OC(=O)C(C)(C)C)c1", "note": "(stereo not drawn) [Dipivefrin hydrochloride]", "growth AUC normalised to DMSO control": 0.986}
{"smiles": "CN1CCN(CCCN2c3ccccc3Sc3ccc(S(=O)(=O)N(C)C)cc32)CC1", "note": "[Thioproperazine dimesylate]", "growth AUC normalised to DMSO control": 1.01}
{"smiles": "COc1cc2nc(N(C)CCCNC(=O)C3CCCO3)nc(N)c2cc1OC", "note": "(stereo not drawn) [Alfuzosin hydrochloride]", "growth AUC normalised to DMSO control": 1.03}
{"smiles": "CCN1CCC[C@H]1CNC(=O)c1c(OC)ccc(Br)c1OC", "note": "[Remoxipride hydrochloride]", "growth AUC normalised to DMSO control": 1.04}
{"smiles": "Nc1ccc(S(=O)(=O)Nc2nccs2)cc1", "note": "[Sulfathiazole]", "growth AUC normalised to DMSO control": 1.03}
{"smiles": "CC(C)(C)NCC(O)COc1cccc2c1CC(O)C(O)C2", "note": "(stereo not drawn) [Nadolol]", "growth AUC normalised to DMSO control": 1}
{"smiles": "CCCCOC(=O)c1ccc(N)cc1", "note": "[Butamben]", "growth AUC normalised to DMSO control": 1}
{"smiles": "CS(=O)(=O)c1ccc([C@@H](O)[C@@H](CO)NC(=O)C(Cl)Cl)cc1", "note": "[Thiamphenicol]", "growth AUC normalised to DMSO control": "0.032 (active)"}
{"smiles": "NC(=O)c1cccnc1", "note": "[Nicotinamide]", "growth AUC normalised to DMSO control": 1.04}
{"smiles": "CN(C)CCC=C1c2ccccc2CCc2ccccc21", "note": "[Amitryptiline hydrochloride]", "growth AUC normalised to DMSO control": 0.958}
{"smiles": "N[C@@H](Cc1cc(I)c(Oc2cc(I)c(O)c(I)c2)c(I)c1)C(=O)O", "note": "[(L) Thyroxine]", "growth AUC normalised to DMSO control": 0.96}
{"smiles": "NS(=O)(=O)c1cc(C(=O)O)cc(N2CCCC2)c1Oc1ccccc1", "note": "[Piretanide]", "growth AUC normalised to DMSO control": 1.06}
{"smiles": "COC(=O)Nc1nc2cc(Sc3ccccc3)ccc2[nH]1", "note": "[Fenbendazole]", "growth AUC normalised to DMSO control": 1.04}
{"smiles": "COC(=O)Nc1nc2cc(C(=O)c3ccc(F)cc3)ccc2[nH]1", "note": "[Flubendazol]", "growth AUC normalised to DMSO control": 1.02}
{"smiles": "Nc1nc(O)c2ncn(CCC(CO)CO)c2n1", "note": "[Penciclovir]", "growth AUC normalised to DMSO control": 0.944}
{"smiles": "Cc1c(C)c2c(c(C)c1O)CCC(C)(C(=O)O)O2", "note": "(stereo not drawn) [Trolox]", "growth AUC normalised to DMSO control": 1}
{"smiles": "Cn1cnc2c1c(=O)[nH]c(=O)n2C", "note": "[Theobromine]", "growth AUC normalised to DMSO control": 1.06}
{"smiles": "CCCCOc1cc(C(=O)OCCN(CC)CC)ccc1N", "note": "[Benoxinate hydrochloride]", "growth AUC normalised to DMSO control": 1.01}
{"smiles": "O=C1CCc2ccc(OCCCCN3CCN(c4cccc(Cl)c4Cl)CC3)cc2N1", "note": "[Aripiprazole]", "growth AUC normalised to DMSO control": 0.994}
{"smiles": "N#Cc1ccc(C(c2ccc(C#N)cc2)n2cncn2)cc1", "note": "[Letrozole]", "growth AUC normalised to DMSO control": 1.01}
